PubChem BioAssay (NCATS)
Results filed as inconclusive are left out. Calls of active or inactive are those of the source. Calls follow the shape of the dose curve; as a rule, active = well fitted curve in the direction sought with a large enough effect; inconclusive = small, poorly fitted or top-dose-only effect, or another doubt; inactive = no such curve, though single readings can be large; an effect the other way counts as inactive or inconclusive.

Assays:
[1] = molecular target: Metallo-beta-lactamase type 2 (Klebsiella pneumoniae) (UniProt C7C422); test: qHTS to identify inhibitors of the New Delhi Metallo-beta-lactamase (NDM): assay validation screen against the NCATS LOPAC Collection (AID 1794843);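 also: nitrocefin turnover by NDM-1 measured as 485 nm absorbance at plateau; series mostly up to about 38 µM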
Chain of Metallo-beta-lactamase type 2 (Klebsiella pneumoniae) (C7C422 whole entry, looked up): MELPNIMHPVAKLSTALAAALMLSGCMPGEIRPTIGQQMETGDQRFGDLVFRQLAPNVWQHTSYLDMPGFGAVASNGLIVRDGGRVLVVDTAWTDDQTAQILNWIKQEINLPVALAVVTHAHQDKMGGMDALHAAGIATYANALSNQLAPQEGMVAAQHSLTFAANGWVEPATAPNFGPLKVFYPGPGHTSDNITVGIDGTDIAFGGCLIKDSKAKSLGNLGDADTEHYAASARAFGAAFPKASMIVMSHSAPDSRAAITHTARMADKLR
Method in brief: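 Nitrocefin hydrolysis (50 uM substrate stock) by NDM-1, 2 nM final, was followed by 485 nm absorbance after compound preincubation; buffer was 50 mM HEPES pH 7.0, 1 uM ZnSO4, 0.01% Tween20.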

[2] = molecular target: Glutathione peroxidase 1 (Homo sapiens) (UniProt P07203); test: Primary qHTS Assay for Inhibitors of Recombinant Selenoprotein Glutathione Peroxidase 1 (GPX1) (AID 1845191); also: nearly all actives have a fitted effect of over 65% in size
Chain of Glutathione peroxidase 1 (Homo sapiens) (P07203 whole entry, looked up): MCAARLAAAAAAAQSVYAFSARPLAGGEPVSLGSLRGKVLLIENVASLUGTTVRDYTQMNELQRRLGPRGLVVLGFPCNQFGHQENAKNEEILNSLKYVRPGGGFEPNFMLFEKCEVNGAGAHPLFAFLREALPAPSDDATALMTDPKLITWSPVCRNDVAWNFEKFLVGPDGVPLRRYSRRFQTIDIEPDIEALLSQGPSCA
Method in brief: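 10 nM GPX1 + cpd, 30 min RT; start w/ 1 mM GSH, 0.5 mM cumene hydroperoxide, 0.5 mM NADPH, 100 nM GR, 0.01% BSA; buffer 50 mM Tris-HCl pH 7.5, 2 mM EDTA, 150 mM NaCl; Fl 340/450, 0 & 15 min.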

[3] = molecular target: Phospholipid hydroperoxide glutathione peroxidase GPX4 (Homo sapiens) (UniProt P36969); test: Primary qHTS Assay for Inhibitors of Recombinant Selenoprotein Glutathione Peroxidase 4 (GPX4) (AID 1845192); also: nearly all actives have a fitted effect of over 65% in size
Chain of Phospholipid hydroperoxide glutathione peroxidase GPX4 (Homo sapiens) (P36969 whole entry, looked up): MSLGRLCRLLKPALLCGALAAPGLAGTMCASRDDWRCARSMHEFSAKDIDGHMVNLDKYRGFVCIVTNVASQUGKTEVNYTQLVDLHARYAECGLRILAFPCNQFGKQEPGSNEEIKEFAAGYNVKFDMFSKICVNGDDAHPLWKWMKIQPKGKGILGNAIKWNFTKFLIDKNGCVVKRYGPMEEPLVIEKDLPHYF
Method in brief: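 NADPH consumption, followed by fluorescence at 340/450 nm between 0 and 15 min, reports GPX4 activity via coupled glutathione reductase (100 nM). Enzyme 200 nM was pre-exposed to compound 30 min; 0.5 mM cumene hydroperoxide and 1 mM GSH served as substrates.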

[4] = molecular target: Luciferin 4-monooxygenase (Photinus pyralis) (UniProt P08659); test: Primary firefly luciferase (FLuc) qHTS assay for identification of artifact compounds. (AID 1845220); conditions: outcome: dose series up to 54.1 µM; also: series mostly up to about 54 µM; nearly all actives have a fitted effect of over 60% in size
Method in brief: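 Compounds sat 15 min at room temperature with 10 uM luciferin and 10 uM ATP (pH 7.6 Tris acetate). Firefly luciferase (10 nM final) was then added, and luminescence was read 5 min later. Data normalized to no-enzyme and DMSO controls were Hill-fitted.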

[5] = Primary fluorescence-based thiol-reactive (MSTI) qHTS assay for identification of artifact compounds. (AID 1845221);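 also: series mostly up to about 54 µM; thiol-reactive compounds lower the probe fluorescence signal; nearly all actives have a fitted effect of over 65% in size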
Method in brief: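 Probe: MSTI 4 uM, PBS pH 7.4, 2% DMSO. Incubation 1 h, RT, light-protected. Readout fluorescence 525/598 nm.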

[6] = test system: Nanoluciferase (engineered Oplophorus gracilirostris luciferase); test: Primary Nanoluciferase (NLuc) qHTS assay for identification of artifact compounds. (AID 1845222); also: series mostly up to about 54 µM
Method in brief: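 Luminescence from secreted NLuc (filtered, 1:55-diluted S16 cell medium) read 5 min after Nano-Glo substrate; compounds preincubated 15 min, RT. Hill fits of inhibition normalized to DMSO and no-enzyme.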

[7] = Primary redox qHTS assay for identification of artifact compounds. (AID 1845223)
Method in brief: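 Amplex Red (25 uM) and HRP (250 mU/mL) in HBSS, with compounds for 15 min, then 250 uM DTT for 30 min, room temperature, dark. Fluorescence 525/598 nm read; normalized to DMSO and 10 uM DA3003; Hill fit.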

[8] = Quantitative High-Throughput drug screen in 47 multiple myeloma cell lines against the NCATS MIPE library collection: FR4_PLB cell viability assay (AID 1918924; also: nearly all actives have a fitted effect of over 35% in size; also: potency is read from the fitted curve at half-maximal effect)
Method in brief: (§1)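 Luminescent ATP measurement with CellTiter-Glo gives viability, scaled between DMSO-only wells (100%) and media-only wells (0%). Cells, 500 per well, faced library compounds for 48 hours at 37C.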

[9] = Quantitative High-Throughput drug screen in 47 multiple myeloma cell lines against the NCATS MIPE library collection: EJM_DSMZ cell viability assay (AID 1918926; also: nearly all actives have a fitted effect of over 30% in size; also: potency is read from the fitted curve at half-maximal effect)
Method in brief: as §1

[10] = Quantitative High-Throughput drug screen in 47 multiple myeloma cell lines against the NCATS MIPE library collection: AMO1_DSMZ cell viability assay (AID 1918927; also: nearly all actives have a fitted effect of over 30% in size; also: potency is read from the fitted curve at half-maximal effect)
Method in brief: as §1

[11] = Quantitative High-Throughput drug screen in 47 multiple myeloma cell lines against the NCATS MIPE library collection: ARP1_JJKsccF8 cell viability assay (AID 1918928; also: nearly all actives have a fitted effect of over 40% in size; also: potency is read from the fitted curve at half-maximal effect)
Method in brief: (§2)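 Luminescence from CellTiter-Glo, taken after 5 min at room temperature, reports cellular ATP as viability. Cells (500 per well) had been treated 48 h at 37 °C with MIPE 4.0 compounds, scaled between DMSO and medium-only controls.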

[12] = Quantitative High-Throughput drug screen in 47 multiple myeloma cell lines against the NCATS MIPE library collection: ARD_JJKsccE7 cell viability assay (AID 1918929; also: potency is read from the fitted curve at half-maximal effect)
Method in brief: as §1

[13] = Quantitative High-Throughput drug screen in 47 multiple myeloma cell lines against the NCATS MIPE library collection: Karpas620_DSMZ cell viability assay (AID 1918959); also: nearly all actives have a fitted effect of over 30% in size; also: potency is read from the fitted curve at half-maximal effect
Method in brief: as §1

[14] = Quantitative High-Throughput drug screen in 47 multiple myeloma cell lines against the NCATS MIPE library collection: JIM3_ECACC cell viability assay (AID 1918963; also: nearly all actives have a fitted effect of over 35% in size; also: potency is read from the fitted curve at half-maximal effect)
Method in brief: as §1

[15] = Quantitative High-Throughput drug screen in 47 multiple myeloma cell lines against the NCATS MIPE library collection: INA6_PLB cell viability assay (AID 1918965; also: nearly all actives have a fitted effect of over 55% in size; also: potency is read from the fitted curve at half-maximal effect)
Method in brief: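 Steps: seed 500 cells per well; pin-transfer MIPE 4.0 library; incubate 48 h at 37C, 5% CO2, humidified; add CellTiter-Glo, 5 min room temperature; read luminescence.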

[16] = Quantitative High-Throughput drug screen in 47 multiple myeloma cell lines against the NCATS MIPE library collection: JJN3_DSMZ cell viability assay (AID 1918966; also: nearly all actives have a fitted effect of over 50% in size; also: potency is read from the fitted curve at half-maximal effect)
Method in brief: as §1

[17] = Quantitative High-Throughput drug screen in 47 multiple myeloma cell lines against the NCATS MIPE library collection: H1112_PLB cell viability assay (AID 1918967; also: nearly all actives have a fitted effect of over 30% in size; also: potency is read from the fitted curve at half-maximal effect)
Method in brief: as §1

[18] = Quantitative High-Throughput drug screen in 47 multiple myeloma cell lines against the NCATS MIPE library collection: KMM1_JCRB cell viability assay (AID 1918960); also: nearly all actives have a fitted effect of over 30% in size
Method in brief: as §2

Measured: Potency

CC[C@@H](CO)NC(=O)[C@@H]1C=C2c3cccc4[nH]cc(c34)C[C@H]2N(C)C1
inactive: [1] | [2] | [3]

C[C@@H]1O[C@@H](O[C@H]2C[C@@H](O)[C@]3(CO)[C@H]4[C@H](O)C[C@]5(C)[C@@H](C6=CC(=O)OC6)CC[C@]5(O)[C@@H]4CC[C@]3(O)C2)[C@H](O)[C@H](O)[C@H]1O
active: [8] 9.3 nM | [9] 23.5 nM | [10] 9.3 nM | [11] 41.8 nM | [12] 14.8 nM | [13] 37.2 nM | [14] 41.8 nM | [15] 23.5 nM | [16] 105 nM | [17] 83.3 nM
inactive: [1] | [2] | [3] | [4] | [5] | [6] | [7]

CC[C@@H](CO)NC(=O)[C@@H]1C=C2c3cccc4c3c(cn4C)C[C@H]2N(C)C1
inactive: [1] | [2] | [3]

CC(=O)[C@H]1CC[C@H]2[C@@H]3CC[C@H]4C[C@H](O)CC[C@]4(C)[C@H]3C(=O)C[C@]12C
inactive: [1] | [2] | [3]

Nc1ccncc1
inactive: [1] | [2] | [3]

CN1C[C@H](CNC(=O)OCc2ccccc2)C[C@@H]2c3cccc4c3c(cn4C)C[C@H]21
inactive: [1] | [2] | [3]

O=C1NCN(c2ccccc2)C12CCN(CC1COc3ccccc3O1)CC2 (configuration not stated)
inactive: [1] | [2] | [3]

c1ccc(C2CC2)c(OCC2=NCCN2)c1
inactive: [1] | [2] | [3]

CCCN1CCC[C@@H]2Cc3nc(N)ncc3C[C@H]21
inactive: [1] | [2] | [3]

CC(=O)[C@H]1CC[C@H]2[C@@H]3CC[C@H]4C[C@](C)(O)CC[C@]4(C)[C@H]3CC[C@]12C
inactive: [1] | [2] | [3]

Fc1ccc(C(OCCN2CCN(CCCc3ccccc3)CC2)c2ccc(F)cc2)cc1
inactive: [1] | [2] | [3] | [10] | [13] | [18]
active: [8] 20900 nM | [9] 13200 nM | [11] 20900 nM | [14] 13200 nM | [15] 13200 nM | [16] 23500 nM | [17] 13200 nM

Cc1ccc(S(=O)(=O)N[C@@H](CCCCN)C(=O)CCl)cc1
inactive: [1] | [2] | [3]

NN=C(N)N
inactive: [1] | [2] | [3]

NCC(CC(=O)O)c1ccc(Cl)cc1 (configuration not stated)
inactive: [1] | [2] | [3]

NCC1(CC(=O)O)CCCCC1
not listed: [4] | [5] | [6] | [7]
inactive: all other assays above

CCCN1CCC[C@@H]2Cc3[nH]ncc3C[C@H]21
inactive: [1] | [2] | [3]

Cc1cccc(C)c1NC1=NCCCS1
inactive: [1] | [2] | [3]

Cc1ncc(CNC(=O)N(CCCl)N=O)c(N)n1
inactive: [1] | [2] | [3]

CC(CCc1ccccc1)NC(C)C(O)c1ccc(O)cc1 (configuration not stated)
inactive: [1] | [2] | [3]

COc1ccccc1N1CCNCC1
inactive: [1] | [2] | [3]

O=c1[nH]c2ccccc2n1C1CCN(CCCC(c2ccc(F)cc2)c2ccc(F)cc2)CC1
inactive: [1] | [2] | [3] | [4] | [5] | [6] | [7]
